From PubChem BioAssay (NCATS) come the findings set out here.

A number with no mark means an inactive call. The rule behind the calls is not given here.
Potency is the fitted concentration of half-maximal effect.

In the test the test system is HIV-1 nucleocapsid protein NCp7 (binding to TG oligonucleotide). The test is described as follows: HIV Nucleocapsid (AID 346).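 Note: potency is for inhibitors that block NC binding and lower polarization.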 The conditions noted are these: HIV-1 NC / fluorescein-TGTGTGTG probe, fluorescence polarization. As to the method: NCGC Assay Overview: HIV-1 nucleocapsid protein (HIV-1 NC) is a small (6.5 kDa) basic zinc-finger protein which participates in packaging of viral genomic RNA. The spacing and metal-chelating residues (3 Cys, 1 His) of the Cys-X2-Cys-X4-His-X4-Cys Zn fingers are conserved among all known retroviruses (J. Med. Chem. 1998, 41, 1371-1381). HIV-1 NC was assayed for its binding to the consensus sequence single-stranded 5'-TGTGTGTG. […] High salt was included to increase the stringency of binding and inhibitor screen. Reducing agents and zinc were present to stabilize the nucleocapsid zinc-finger protein.
NCGC Assay Protocol Summary: Buffer. Hepes pH 7.5, 250mM NaCl, 1uM ZnCl2. 0.004% polyethylene glycol 20000. TCEP (100 uM) and 2-Mercaptoethanol (5 mM), added fresh the day of the experiment. Reagents/Controls. 10 nM TG4xF only in columns 3 and 4 as negative control. 10 nM TG4xF/100 nM HIV-1 NC in columns 1, 2, 5-48. Titration of control compound NSC-13778 (from 20 mM, then 1:2) pin-transferred to column 2. Assay Steps. Two uL of reagents were dispensed to 1536-well Kalypsys black plates. The plates were centrifuged for 1 min at 1000 rpm. Compounds and controls (20 nL) were transferred via Kalypsys PinTool. The plates were incubated for 1 hr at room temperature, and then read on ViewLux (Perkin-Elmer). High-throughput CCD imager using fluorescein polarization filter set and 45 seconds exposure time.
On the technique in general: Fluorescence polarisation rises when a labelled molecule tumbles more slowly, as on binding a larger partner.
Regarding `O=C(c1ccncc1)N1CCC[C@@]2(CCN(Cc3cc(C(F)(F)F)cc(C(F)(F)F)c3)C2)C1`, the Potency was > 20 µM.

For the compound `c1ccc(CNc2ccnc(-c3ccc4c(c3)OCO4)n2)cc1`, the Potency is > 20 µM.

Take `COCC(=O)N1CCC[C@@]2(CCN(Cc3ccccc3)C2)C1`: the Potency is > 20 µM.

As for `CC(C)CN1CC2(CCN(C(=O)c3cccc(F)c3)CC2)C1`, the Potency is > 20 µM.

In the case of `COCCNc1nc(-c2ccccc2C)nc2ccccc12`, the Potency was > 20 µM.

As to `COc1ncc2nc(-c3cn(C)c4ccccc34)c(=O)n(CCC#N)c2n1`, the Potency is > 20 µM.

As for `N#Cc1cccc(NC(=O)N2CCCC3(CCN(S(=O)(=O)c4ccccc4)CC3)C2)c1`, the Potency was > 20 µM.

Regarding `c1ccc2c(Nc3ccncc3)nc(-c3ccoc3)nc2c1`, the Potency was > 20 µM.

On to `COc1cccc(Cn2c(=O)c(-c3cn(C)c4ccccc34)nc3cnc(N4CCNCC4)nc32)c1`, for which the Potency is > 20 µM.

As for `CN1CCN(c2ncc3nc(-c4cn(C)c5ccccc45)c(=O)n(CCc4ccccc4)c3n2)CC1`, the Potency was > 4 µM.

As to `COc1ncc2nc(-c3ccccc3)c(=O)n(-c3ccccc3)c2n1`, the Potency is > 20 µM.

In the case of `COc1cccc(-c2nc(NCc3ccccc3OC)c3ccccc3n2)c1`, the Potency is > 20 µM.

On to `N#Cc1cccc(NC(=O)N2CCCC3(CCN(C(=O)c4csnn4)CC3)C2)c1`, for which the Potency is > 20 µM.

Consider `COCC(=O)N1CCC2(CC1)CCN(c1ccc(-c3ccccc3)cc1)CC2`, for which the Potency was > 20 µM.

For the compound `COCCn1c(=O)c(-c2cccs2)nc2cnc(N3CCN(C)CC3)nc21`, the Potency was > 20 µM.

Regarding `CC(=O)N1CCC2(CCCN(c3cccc(-c4ccccc4)c3)C2)CC1`, the Potency is > 20 µM.

Regarding `O=c1c(-c2ccc(Cl)cc2)nc2cnc(N3CCNCC3)nc2n1-c1ccccc1`, the Potency was > 20 µM.

With `N#Cc1ccc(CN2CCCC3(CCNCC3)C2)cc1`, the Potency is > 20 µM.

In the case of `CN(C)c1ncc2nc(-c3ccc(F)cc3)c(=O)n(Cc3ccc(F)cc3)c2n1`, the Potency is > 20 µM.

For the compound `Cc1cnc(CNc2nc(-c3ccc(N(C)C)cc3)nc3ccccc23)cn1`, the Potency is > 20 µM.

With `COc1ccc(-c2nc3cnc(N4CCNCC4)nc3n(-c3ccc(OC)cc3)c2=O)cc1`, the Potency was > 20 µM.

With `COc1ncc2nc(-c3cccs3)c(=O)n(C)c2n1`, the Potency is > 20 µM.

As to `COCCn1c(=O)c(-c2cccc(Cl)c2)nc2cncnc21`, the Potency was > 20 µM.

`COc1ccc(Oc2ncc3nc(-c4ccc(OC)cc4)c(=O)n(Cc4cccs4)c3n2)cc1`: the Potency is > 20 µM.

`COCCn1c(=O)c(-c2ccc(OC)cc2)nc2cnc(Nc3ccccc3)nc21`: the Potency is > 20 µM.

For `Cc1cccc(CNc2ccnc(-c3cccc(C#N)c3)n2)c1`, the Potency is > 20 µM.

With `O=c1c(-c2ccc(Cl)cc2)nc2cnc(N3CCOCC3)nc2n1C[C@H]1CCCO1`, the Potency was > 20 µM.

On to `O=c1c(CCc2ccccc2)nc2cnc(N3CCNCC3)nc2n1-c1ccccc1`, for which the Potency was > 20 µM.

On to `COCCn1c(=O)c(-c2ccc(OC)cc2)nc2cnc(OCc3ccccc3)nc21`, for which the Potency was > 20 µM.

On to `CC(C)NC(=O)N1CCCC2(CCN(C(=O)c3ccco3)CC2)C1`, for which the Potency is > 20 µM.

As for `CN(C)c1ncc2nc(CCc3ccccc3)c(=O)n(C3CC3)c2n1`, the Potency was > 20 µM.

Consider `CN(C)c1ncc2ncc(=O)n(CCc3ccccc3)c2n1`, for which the Potency is > 20 µM.

Take `CNc1nc(-c2cccnc2)nc2ccccc12`: the Potency was > 20 µM.

In the case of `CC(C)NC(=O)N1CC2(CCN(C(=O)c3cccn3C)CC2)C1`, the Potency is > 20 µM.

Regarding `N#Cc1ccc(CN2CC3(CCN(C(=O)c4csnn4)CC3)C2)cc1`, the Potency was > 20 µM.

Take `Cc1cnc(CNc2ncncc2-c2cccc(C#N)c2)cn1`: the Potency was > 20 µM.

Take `COC(=O)N1CCC[C@@]2(CCN(c3ccccn3)C2)C1`: the Potency was > 20 µM.

As for `O=c1c(CCc2ccccc2)nc2cncnc2n1Cc1ccccc1Cl`, the Potency is > 20 µM.

For the compound `Cc1noc(C)c1-c1ccc2ncnc(NCc3cccs3)c2c1`, the Potency is > 20 µM.

`COc1ncc2nc(-c3cc(F)cc(F)c3)c(=O)n(C)c2n1`: the Potency is > 20 µM.
